According to PubChem BioAssay (Tox21):
Results filed as inconclusive are left out. Activity calls are given as the source filed them. Unless noted, the call rests on the fitted dose curve.

Test: qHTS assay to identify small molecule agonists of the endoplasmic reticulum stress response signaling pathway (AID 1159516; active means well fitted activation curve with a large enough effect in the signal ratio in the repeat runs, not every such curve was filed as active; the % refers to the signal ratio)
Conditions: ESRE-bla HeLa, ER stress beta-lactamase reporter, 5 h; series mostly up to 61 µM
Method in brief: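 Fluorescence at 460 and 530 nm (405 nm excitation) reports beta-lactamase from an ER stress response element in HeLa cells treated 5 hr at 37 C.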
In the case of `Cc1ccc([N+](=O)[O-])cc1C`, the outcome is reported as “inactive”. With `O=NN1CCCCCCC1` the outcome was “inactive”. In the case of `CCCCCCCCCl`, the outcome is reported as “inactive”. With `C1CN2CCN1CC2` the outcome was “inactive”. For `C#CCN(C)[C@H](C)Cc1ccccc1`, the outcome was “inactive”. In the case of `CCNc1nc(NC(C)(C)C)nc(SC)n1`, the outcome is reported as “inactive”. For `OCCN(CCO)CCO`, the outcome was “inactive”. With `Nc1ccccc1C(=O)O` the outcome was “inactive”. For `C=CCO`, the outcome was “inactive”. In the case of `c1ccc2c(c1)oc1ccccc12`, the outcome is reported as “inactive”. With `[O-][Cl+2]([O-])O` the outcome was “inactive”. In the case of `Nc1ccc(Cc2ccc(N)cc2)cc1`, the outcome is reported as “inactive”. In the case of `O=C(NC(=O)c1c(F)cccc1F)Nc1cc(Cl)c(OC(F)(F)C(F)C(F)(F)F)cc1Cl` (stereo not drawn), the outcome is reported as “inactive”.

Test: qHTS assay to identify small molecule agonists of the endoplasmic reticulum stress response signaling pathway - cell viability counter screen (AID 1159517); further: nearly all actives have a fitted effect of over 50% in size
Conditions: ESRE-bla HeLa viability, CellTiter-Glo luminescence, 5 h; series mostly up to 61 µM
Method in brief: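 After overnight attachment, ESRE-bla HeLa cells were treated with Tox21 library compounds for 5 hr. CellTiter-Glo luminescence, read 30 min post-addition at room temperature, reported viability.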
For `CC(C)C#N`, the outcome was “inactive”. In the case of `CC1OC(C)OC(C)O1` (stereo not drawn), the outcome is reported as “inactive”. In the case of `Cc1cccc([N+](=O)[O-])c1`, the outcome is reported as “inactive”. With `Cc1ccc([N+](=O)[O-])cc1C` the outcome was “inactive”. For `CCC[N+](=O)[O-]`, the outcome was “inactive”. In the case of `COP(N)(=O)SC` (stereo not drawn), the outcome is reported as “inactive”. For `O=c1[nH]c(=O)[nH]c(=O)[nH]1`, the outcome was “inactive”. With `O=NN1CCCCCCC1` the outcome was “inactive”. With `CCCCCCCCCl` the outcome was “inactive”. With `C#CC(C)(C)NC(=O)c1cc(Cl)cc(Cl)c1` the outcome was “inactive”. With `O=C(O)c1ccccn1` the outcome was “inactive”. For `C1CN2CCN1CC2`, the outcome was “inactive”. With `OC(O)C(Cl)(Cl)Cl` the outcome was “inactive”. With `O=S(=O)(c1ccc(Cl)cc1)c1cc(Cl)c(Cl)cc1Cl` the outcome was “inactive”. For `CNC(=O)Oc1ccccc1OC(C)C`, the outcome was “inactive”. With `C#CCN(C)[C@H](C)Cc1ccccc1` the outcome was “inactive”. In the case of `CCNc1nc(NC(C)(C)C)nc(SC)n1`, the outcome is reported as “inactive”. For `OCCN(CCO)CCO`, the outcome was “inactive”. In the case of `BrCCBr`, the outcome is reported as “inactive”. In the case of `O=S(=O)(c1ccc(O)cc1)c1ccc(O)cc1`, the outcome is reported as “inactive”.
